In PubChem BioAssay (EPA / NIEHS) one finds outcome and AC50 data, which are given here for twelve compounds.

Molecules are shown by their SMILES. Inconclusive results are not listed. The source made the active and inactive calls. Rule for the calls, unless noted: active = hit-call score of the fitted dose curve at least 0.9, where 1 is the maximum; inconclusive = response in the unintended direction; inactive = score below 0.9.

Assay [1] addresses human Retinoic Acid Receptor gamma (RARg), RARG (gene 5916) (UniProt P13631). Briefly: ATG_RARg_TRANS: Attagene TRANS-FACTORIAL HepG2 Assay for human Retinoic Acid Receptor gamma (RARg) (AID 2283009). In short, it runs like this:
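HepG2 transiently transfected with GAL4-UAS reporter units and chimeric NR-Gal4 constructs; 24 h compound exposure. Reporter mRNA quantified by RT-PCR, FAM labeling, HpaI digestion and capillary electrophoresis; gain-of-signal versus DMSO.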

Assay [2] concerns the target Bile acid receptor (Homo sapiens) (UniProt Q96RI1). Briefly: OT_FXR_FXRSRC1_0480: Odyssey Thera (OT) 8-hour HEK293T Protein-Complementation Assay for Farnesoid X receptor/SRC-1 Co-activator (AID 2283383). In short, it runs like this:
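HEK293T protein-fragment complementation assay: FXR and SRC-1 coactivator are fused to reporter fragments, and their interaction restores a fluorescent reporter. Readout was taken 8 h after dosing, with gain of signal fit relative to DMSO.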

Assay [3] has as its target human Peripheral-type Benzodiazepine Receptor (PBR), TSPO (gene 706) (UniProt P30536). The experiment in a line: NVS_MP_hPBR: NovaScreen (NVS) Membrane Protein Assay for human Peripheral-type Benzodiazepine Receptor (PBR) (AID 2283331).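 Note: hits reduce radioligand binding relative to DMSO baseline.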 In short, it runs like this:
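Human colonic cell membranes were incubated with test chemical for 1 hour; radioligand binding was measured by filter-based scintillation counting. Primary screen ran in duplicate at 25 uM, with actives followed in concentration series; loss of signal versus DMSO baseline.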

For assay [4], the target named is rat Peripheral-type Benzodiazepine Receptor (PBR), Tspo (gene 24230) (UniProt P16257). Briefly: NVS_MP_rPBR: NovaScreen (NVS) Membrane Protein Assay for rat Peripheral-type Benzodiazepine Receptor (PBR) (AID 2283335). Summed up: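 Rat kidney membranes; radioligand binding with displacement, filter-based scintillation counting, 1 h incubation. Primary screen in duplicate at 25 uM, actives followed in concentration series; loss of binding vs DMSO.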
Chain of rat Peripheral-type Benzodiazepine Receptor (PBR), Tspo (gene 24230) (P16257 whole entry, looked up): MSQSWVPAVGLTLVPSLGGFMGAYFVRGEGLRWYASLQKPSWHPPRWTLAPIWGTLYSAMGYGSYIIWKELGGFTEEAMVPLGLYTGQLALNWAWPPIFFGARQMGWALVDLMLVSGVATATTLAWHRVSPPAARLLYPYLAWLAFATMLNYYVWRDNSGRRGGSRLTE

Assay [5] can be described thus: TAMU_PeakParms_SingleDonor1434_Chronotropy: Texas A&M University (TAMU) 1.5-hr Human Induced Pluripotent Stem Cell (iPSC)-derived Cardiomyocytes Calcium (Ca+2) Flux Assay for Cardiotoxicity: Chronotropy (changes in peak frequency) (AID 2284217; active = hit-call score of the fitted dose curve at least 0.9, where 1 is the maximum; inactive = score below 0.9). Conditions: actives raise or lower the signal. Summed up:
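Beat rate, as mean Ca2+-flux peak frequency, was read from donor 1434 iPSC cardiomyocytes 90 min after exposure to 0.2–100 uM test chemical (0.5% DMSO). Wells that stopped beating were excluded; EC05 from bidirectional DMSO-referenced fitting.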

A short description of assay [6]: TAMU_PeakParms_SingleDonor1434_QT: Texas A&M University (TAMU) 1.5-hr Human Induced Pluripotent Stem Cell (iPSC)-derived Cardiomyocytes Calcium (Ca+2) Flux Assay for Cardiotoxicity: QT (decay-rise ratio) (AID 2284235). In short, it runs like this: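 iPSC-derived cardiomyocytes (single donor 1434) dosed at 0.2, 1, 10, 100 uM final in 0.5% DMSO, 90 min at 37C. Ca2+ flux fluorescence decay/rise ratio; EC05 (5% increase versus DMSO) as POD, excluding beat-arrest and severe-notch data.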

Assay [7] is described as follows: TAMU_PeakParms_SingleDonor1434_Asystole: Texas A&M University (TAMU) 1.5-hr Human Induced Pluripotent Stem Cell (iPSC)-derived Cardiomyocytes Calcium (Ca+2) Flux Assay for Cardiotoxicity: Asystole (quiescence of beating) (AID 2284328). In short, it runs like this: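 Human iPSC-derived cardiomyocytes (donor 1434) were exposed to 0.2, 1, 10 and 100 uM compound in 0.5% DMSO for 90 min at 37C. Ca2+-dye fluorescence gave average peak frequency; POD is EC95, a 95% beat-rate drop versus DMSO.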

For assay [8], the target named is human Adenosine A2a Receptor (AdoRA2a), ADORA2A (gene 135) (UniProt P29274). The experiment in a line: NVS_GPCR_hAdoRA2a: NovaScreen (NVS) G Protein-Coupled Receptor Assay for human Adenosine A2a Receptor (AdoRA2a) (AID 2283256). Summed up:
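Radioligand displacement on HEK293-derived membrane protein, cell-free; filter-based scintillation counting 1.5 hours after dosing, loss of signal vs DMSO. Single-point duplicate screen at 25 uM, actives retested in concentration series.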

Assay [9] is described as follows: CEETOX_H295R_11DCORT: CeeTox H295R High-throughput Steroidogenesis Assay for 11-Deoxycortisol (11DCORT) (AID 2283432; active = hit-call score of the fitted dose curve at least 0.9, where 1 is the maximum; inactive = score below 0.9). The following applies: actives raise or lower the signal. Summed up:
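Human adrenal H295R cells were prestimulated with 10 uM forskolin for 48 h, then exposed to test chemical (0.1% DMSO final) for 48 h. Medium 11-deoxycortisol was quantified by MTBE extraction and HPLC-MS/MS; bidirectional fitting relative to DMSO.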

Assay [10] in a line: CEETOX_H295R_OHPREG: CeeTox H295R High-throughput Steroidogenesis Assay for OH-Pregnenolone (OHPREG) (AID 2283434; active = hit-call score of the fitted dose curve at least 0.9, where 1 is the maximum; inactive = score below 0.9). Conditions: actives raise or lower the signal. In short, it runs like this: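 Human adrenal H295R cells were prestimulated 48 h with 10 uM forskolin, then exposed 48 h to chemical in 0.1% DMSO. Medium 17alpha-hydroxypregnenolone was quantified by HPLC-MS/MS after MTBE extraction; bidirectional fitting versus DMSO baseline.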

Assay [11] can be described thus: CEETOX_H295R_OHPROG: CeeTox H295R High-throughput Steroidogenesis Assay for OH-Progesterone (OHPROG) (AID 2283435; active = hit-call score of the fitted dose curve at least 0.9, where 1 is the maximum; inactive = score below 0.9). Conditions: actives raise or lower the signal. In short, it runs like this: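 H295R adrenal cells prestimulated 48 h with 10 uM forskolin, then exposed 48 h to chemical (0.1% DMSO final). 17alpha-hydroxyprogesterone in medium quantified by HPLC-MS/MS; bidirectional fit versus DMSO, with MTT viability measured in the same wells.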

Assay [12] is described as follows: CEETOX_H295R_CORTIC: CeeTox H295R High-throughput Steroidogenesis Assay for Corticosterone (CORTIC) (AID 2283437; active = hit-call score of the fitted dose curve at least 0.9, where 1 is the maximum; inactive = score below 0.9;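 note: corticosterone secreted into medium quantified by mass spectrometry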). The following applies: actives raise or lower the signal. Summed up:
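H295R cells were prestimulated 48 h with 10 uM forskolin, then exposed 48 h to test chemical in 0.1% DMSO. Medium corticosterone was MTBE-extracted and quantified by HPLC-MS/MS; bidirectional fit versus DMSO baseline.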

Assay [13] can be described thus: CEETOX_H295R_CORTISOL: CeeTox H295R High-throughput Steroidogenesis Assay for Cortisol (AID 2283438; active = hit-call score of the fitted dose curve at least 0.9, where 1 is the maximum; inactive = score below 0.9;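 note: cortisol secreted into medium quantified by LC-MS/MS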). The following applies: actives raise or lower the signal. In short, it runs like this:
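Forskolin-primed H295R cells (10 uM, 48 h) treated 48 h with test chemical in 0.1% DMSO. Cortisol in medium quantified by MTBE extraction and HPLC-MS/MS; bidirectional fit vs DMSO, MTT viability in same wells.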

Assay [14] in a line: CEETOX_H295R_DOC: CeeTox H295R High-throughput Steroidogenesis Assay for DOC (AID 2283439; active = hit-call score of the fitted dose curve at least 0.9, where 1 is the maximum; inactive = score below 0.9). Conditions: actives raise or lower the signal. In short, it runs like this: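 H295R cells prestimulated 48 h with 10 uM forskolin, then exposed 48 h to test chemical (0.1% DMSO final). Medium 11-deoxycorticosterone measured by HPLC-MS/MS after MTBE extraction; bidirectional fit vs DMSO, viability checked by MTT in same wells.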

A short description of assay [15]: CEETOX_H295R_PROG: CeeTox H295R High-throughput Steroidogenesis Assay for Progesterone (PROG) (AID 2283442; active = hit-call score of the fitted dose curve at least 0.9, where 1 is the maximum; inactive = score below 0.9). Conditions: actives raise or lower the signal. In short, it runs like this: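 H295R human adrenal cells were prestimulated with 10 uM forskolin for 48 h, then exposed to test chemical (0.1% DMSO final) for 48 h. Medium progesterone was MTBE-extracted and quantified by HPLC-MS/MS, with bidirectional fitting against DMSO.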

A short description of assay [16]: CCTE_Shafer_MEA_dev_LDH: CCTE's Lactate Dehydrogenase Assay for Cytotoxicity in the Neural Network Formation Assay, Shafer Lab (AID 2284068).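 Note: exposure for twelve days from plating with re-dosing on DIV 5 and 9.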 In short, it runs like this: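 Primary rat cortical neurons were cultured on PEI-coated MEA plates and exposed from plating through day 12, with compound renewed at medium changes on DIV 5 and 9. LDH activity was read spectrophotometrically; loss of signal versus DMSO indicates reduced viability.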

Assay [17] in a line: CCTE_Shafer_MEA_dev_mutual_information_norm: CCTE's Neural Network Formation Assay for Mutual Information Normalization, Shafer Lab (AID 2284091; active = hit-call score of the fitted dose curve at least 0.9, where 1 is the maximum; inactive = score below 0.9;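 note: mutual information between electrodes summarised as area under curve across four recording days; potency is for a decrease in mutual information relative to DMSO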). In short, it runs like this: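 Rat cortical cultures, 48-well MEA, continuous exposure DIV 0–12 with full media/compound change DIV 5 and 9. Readout: inter-electrode mutual information, AxIS adaptive spike detection; AUC across DIV 5/7/9/12 recordings; DMSO baseline, negative fitting direction.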

Assay [18] is described as follows: CCTE_Shafer_MEA_dev_correlation_coefficient_mean: CCTE's Neural Network Formation Assay for Mean Correlation Coefficient, Shafer Lab (AID 2284093; active = hit-call score of the fitted dose curve at least 0.9, where 1 is the maximum; inactive = score below 0.9;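 note: well mean pairwise spike train correlation integrated as AUC over recording days 5 to 12; potency fitted for loss of correlation relative to DMSO vehicle wells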). Summed up: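 Primary rat cortical neurons on PEI-coated 48-well MEA plates (16 electrodes/well) were exposed from plating day 0 through DIV12, with compound renewed at DIV5 and 9. Pairwise spike correlations were averaged per well; trapezoidal AUC across DIV5, 7, 9, 12.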

The next assay deals with THRA (gene 7067) (UniProt P10827). The experiment in a line: TOX21_TRA_COA_Antagonist_Followup_ratio: Tox21 Thyroid Hormone Receptor alpha Antagonism through Coactivator Recruitment Follow-Up Assay, Ratio (AID 2283953). Summed up:
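520:495 nm emission ratio (excitation 340 nm) reports fluorescein-SRC-2 peptide recruitment to GST-TRα LBD by TR-FRET with Tb anti-GST antibody. Values were normalized to DMSO (0%) and T3 control wells (100%); loss of signal indicated antagonism.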

Assay [19] can be described thus: TOX21_PR_LUC_Followup_Agonist_viability: Viability Assessment in the Tox21 HEK293 Progesterone Receptor (PR) Agonism Luciferase Follow-Up Assay (AID 2283941).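 Note: loss of signal means cytotoxicity so actives lower viability.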 Summed up:
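HEK293-PR-A-luc cells, kept in 10% charcoal-stripped FBS medium, were treated with compounds for 16 h at 37C. Viability read as cellular ATP by luciferase-coupled luminescence; loss of signal indicates cytotoxicity.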

The term AC50 denotes the concentration giving half of the maximal activity seen.

Chain of THRA (gene 7067) (P10827 whole entry, looked up, the tested form may be a part): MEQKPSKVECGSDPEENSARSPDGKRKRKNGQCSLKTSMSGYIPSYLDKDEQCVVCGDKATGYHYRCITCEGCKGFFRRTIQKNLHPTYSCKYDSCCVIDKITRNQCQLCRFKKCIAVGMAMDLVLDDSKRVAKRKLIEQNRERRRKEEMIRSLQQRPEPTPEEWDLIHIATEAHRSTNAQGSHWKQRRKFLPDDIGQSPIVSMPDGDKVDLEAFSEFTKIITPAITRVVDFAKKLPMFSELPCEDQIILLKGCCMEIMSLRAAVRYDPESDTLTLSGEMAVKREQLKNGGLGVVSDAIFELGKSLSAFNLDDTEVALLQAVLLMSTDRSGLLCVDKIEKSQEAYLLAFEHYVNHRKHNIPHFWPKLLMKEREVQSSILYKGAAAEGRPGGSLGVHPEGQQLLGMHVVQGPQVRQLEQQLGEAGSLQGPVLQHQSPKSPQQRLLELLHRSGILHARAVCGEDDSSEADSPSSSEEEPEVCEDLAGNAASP
Chain of human Peripheral-type Benzodiazepine Receptor (PBR), TSPO (gene 706) (P30536 whole entry, looked up): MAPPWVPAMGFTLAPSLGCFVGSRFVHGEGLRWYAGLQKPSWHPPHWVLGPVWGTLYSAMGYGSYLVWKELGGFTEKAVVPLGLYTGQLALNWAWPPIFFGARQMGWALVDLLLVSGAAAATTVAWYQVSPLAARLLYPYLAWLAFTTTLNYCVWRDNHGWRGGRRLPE
Chain of human Adenosine A2a Receptor (AdoRA2a), ADORA2A (gene 135) (P29274 whole entry, looked up): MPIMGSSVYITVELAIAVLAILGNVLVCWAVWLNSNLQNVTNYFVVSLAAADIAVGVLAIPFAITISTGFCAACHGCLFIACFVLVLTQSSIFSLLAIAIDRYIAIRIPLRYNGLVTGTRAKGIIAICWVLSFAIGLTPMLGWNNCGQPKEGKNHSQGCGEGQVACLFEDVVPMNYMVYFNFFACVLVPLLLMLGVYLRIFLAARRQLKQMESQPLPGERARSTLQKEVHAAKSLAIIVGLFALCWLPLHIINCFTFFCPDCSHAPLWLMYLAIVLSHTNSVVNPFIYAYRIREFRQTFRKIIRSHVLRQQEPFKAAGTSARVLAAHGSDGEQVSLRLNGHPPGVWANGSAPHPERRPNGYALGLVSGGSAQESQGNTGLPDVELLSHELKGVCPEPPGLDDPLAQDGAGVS
Chain of human Retinoic Acid Receptor gamma (RARg), RARG (gene 5916) (P13631 whole entry, looked up, the tested form may be a part): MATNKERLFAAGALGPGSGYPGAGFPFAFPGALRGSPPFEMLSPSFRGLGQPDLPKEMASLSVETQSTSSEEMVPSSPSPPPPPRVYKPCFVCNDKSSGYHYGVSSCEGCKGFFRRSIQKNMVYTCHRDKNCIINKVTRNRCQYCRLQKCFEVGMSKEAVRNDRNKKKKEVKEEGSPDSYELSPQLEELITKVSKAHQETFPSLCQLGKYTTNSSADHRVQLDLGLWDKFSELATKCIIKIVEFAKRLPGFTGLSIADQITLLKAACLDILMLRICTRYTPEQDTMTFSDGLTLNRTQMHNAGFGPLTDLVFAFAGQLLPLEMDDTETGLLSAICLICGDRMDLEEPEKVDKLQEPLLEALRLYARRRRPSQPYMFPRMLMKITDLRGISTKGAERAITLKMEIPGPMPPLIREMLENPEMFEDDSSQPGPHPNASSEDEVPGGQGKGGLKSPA
Chain of Bile acid receptor (Homo sapiens) (Q96RI1 whole entry, looked up, the tested form may be a part): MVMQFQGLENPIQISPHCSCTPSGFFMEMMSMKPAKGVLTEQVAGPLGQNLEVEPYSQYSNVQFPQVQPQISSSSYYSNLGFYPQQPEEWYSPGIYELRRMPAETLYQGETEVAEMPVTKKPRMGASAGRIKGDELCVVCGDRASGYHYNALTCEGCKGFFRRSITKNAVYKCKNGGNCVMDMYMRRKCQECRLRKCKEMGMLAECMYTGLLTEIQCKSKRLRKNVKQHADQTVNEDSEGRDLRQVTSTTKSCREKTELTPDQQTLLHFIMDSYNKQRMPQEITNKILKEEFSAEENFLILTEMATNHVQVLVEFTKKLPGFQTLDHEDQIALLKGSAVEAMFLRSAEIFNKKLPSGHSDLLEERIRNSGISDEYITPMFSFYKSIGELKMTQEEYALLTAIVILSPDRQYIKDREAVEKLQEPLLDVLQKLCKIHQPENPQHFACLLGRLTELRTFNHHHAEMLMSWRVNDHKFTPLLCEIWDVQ

As for `O=C(C1CCCCC1)N1CC(=O)N2CCc3ccccc3C2C1` (stereo not given), the result in assay [1] was inactive.
In the case of `CC(=O)OC(C)(C)Cc1ccccc1`, the call in assay [2] was inactive.
As to `CC(=[OH+])/C=C(/C)[O-].CC(=[OH+])/C=C(/C)[O-].CC(=[OH+])/C=C(/C)[O-].[Al]`, the call in assay [3] was inactive. For the same compound, the AC50 in [4] is 7030 nM (active).
For the compound `Nc1nc(N)c2nc(-c3ccccc3)c(N)nc2n1`, the result in assay [5], in [6] and in assay [7] was inactive.
For `CCC(C)(CCC(C)C)C(=O)O` (stereo not given), in [8], the compound was called inactive.
As to `CCO[Si](CCCN)(OCC)OCC`, the result in [9], in [10], in assay [11], in assay [12], in [13] and in assay [14] was inactive. Besides, in assay [15], the outcome was inactive.
As for `COc1ccc2cc3[n+](cc2c1OC)CCc1cc2c(cc1-3)OCO2`, the results for the AC50 in [16], in assay [17] and in [18] were 88.1 nM (active), 92.6 nM (active) and 106 nM (active), respectively.
The like results for `CNCCC(Oc1ccc(C(F)(F)F)cc1)c1ccccc1` (stereo not given) were, in that order, 2080 nM (active), 2580 nM (active) and 4190 nM (active).
Regarding `O=[Se](O)O`, the concentration at half-maximal activity (AC50) in the assay with THRA (gene 7067) is 34400 nM (active).
As for `CC(O)(c1ccc(Cl)cc1)c1ccc(Cl)cc1`, the compound was called inactive in [19].
`CO[C@H]1C[C@@H]2CC[C@@H](C)[C@@](O)(O2)C(=O)C(=O)N2CCCC[C@H]2C(=O)O[C@H]([C@H](C)C[C@@H]2CC[C@@H](O)[C@H](OC)C2)CC(=O)[C@H](C)/C=C(\C)[C@@H](O)[C@@H](OC)C(=O)[C@H](C)C[C@H](C)\C=C/C=C/C=C/1C`: in the assay with THRA (gene 7067), the outcome was inactive.
In the case of `CC(COc1ccccc1)N(CCCl)Cc1ccccc1` (stereo not given), the outcome in [19] was inactive.
